Results filed as inconclusive are left out. Calls of active or inactive are those of the source. The call rests on the fitted dose curve; in most records, active means well fitted curve in the direction sought with a large enough effect; inconclusive means small, poorly fitted or top-dose-only effect, or another doubt; inactive means no such curve, though single readings can be large; an effect the other way counts as inactive or inconclusive.
Legend:
[1] = Quantitative High-Throughput drug screen in 47 multiple myeloma cell lines against the NCATS MIPE library collection: KMS28PE_JCRB cell viability assay (AID 1918983); further: nearly all actives have a fitted effect of over 35% in size; further: potency means the concentration at half of the fitted maximal effect
In short: (§1)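 500 cells/well per myeloma line exposed to pinned MIPE 4.0 compounds for 48 h at 37 °C, 5% CO2. Viability read as ATP by CellTiter-Glo luminescence, normalised to DMSO-only (100%) and media-only (0%) wells.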

[2] = Quantitative High-Throughput drug screen in 47 multiple myeloma cell lines against the NCATS MIPE library collection: KMS34_JCRB cell viability assay (AID 1918985); further: nearly all actives have a fitted effect of over 40% in size; further: potency means the concentration at half of the fitted maximal effect
In short: as §1

[3] = Quantitative High-Throughput drug screen in 47 multiple myeloma cell lines against the NCATS MIPE library collection: OPM1_PLB cell viability assay (AID 1918989); further: nearly all actives have a fitted effect of over 40% in size; further: potency means the concentration at half of the fitted maximal effect
In short: as §1

[4] = Quantitative High-Throughput drug screen in 47 multiple myeloma cell lines against the NCATS MIPE library collection: SKMM1_PLB cell viability assay (AID 1919863); settings: SKMM1 myeloma viability, CellTiter-Glo ATP, 48 h; viability: stronger effect = lower value; further: nearly all actives have a fitted effect of over 35% in size; further: potency means the concentration at half of the fitted maximal effect; on viability: series mostly up to about 46 µM
In short: as §1

[5] = Quantitative High-Throughput drug screen in 47 multiple myeloma cell lines against the NCATS MIPE library collection: U266_ATCC cell viability assay (AID 1919864); further: nearly all actives have a fitted effect of over 35% in size; further: potency means the concentration at half of the fitted maximal effect
In short: as §1

[6] = Quantitative High-Throughput drug screen in 47 multiple myeloma cell lines against the NCATS MIPE library collection: XG6_PLB cell viability assay (AID 1919865); further: nearly all actives have a fitted effect of over 40% in size; further: potency means the concentration at half of the fitted maximal effect
In short: as §1

[7] = Quantitative High-Throughput drug screen in 47 multiple myeloma cell lines against the NCATS MIPE library collection: XG1_PLB cell viability assay (AID 1919866); further: nearly all actives have a fitted effect of over 35% in size; further: potency means the concentration at half of the fitted maximal effect
In short: as §1

[8] = Quantitative High-Throughput drug screen in 47 multiple myeloma cell lines against the NCATS MIPE library collection: VP6_DJ cell viability assay (AID 1919867); further: potency means the concentration at half of the fitted maximal effect; nearly all actives have a fitted effect of over 40% in size
In short: as §1

[9] = Quantitative High-Throughput drug screen in 47 multiple myeloma cell lines against the NCATS MIPE library collection: RPMI8226_ATCC cell viability assay (AID 1919871); further: nearly all actives have a fitted effect of over 30% in size; further: potency means the concentration at half of the fitted maximal effect
In short: as §1

[10] = Quantitative High-Throughput drug screen in 47 multiple myeloma cell lines against the NCATS MIPE library collection: OPM2_DSMZ cell viability assay (AID 1919872); further: nearly all actives have a fitted effect of over 30% in size; further: potency means the concentration at half of the fitted maximal effect
In short: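 Primary qHTS used for cherry-picking: cells at 500/well, library compounds for 48 h (37C, 5% CO2), luminescent ATP assay.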

[11] = Quantitative High-Throughput drug screen in 47 multiple myeloma cell lines against the NCATS MIPE library collection: KMS11_JCRBsus cell viability assay (AID 1919873); further: nearly all actives have a fitted effect of over 50% in size; further: potency means the concentration at half of the fitted maximal effect
In short: as §1

[12] = Quantitative High-Throughput drug screen in 47 multiple myeloma cell lines against the NCATS MIPE library collection: KMS28BM_JCRB cell viability assay (AID 1919874); further: nearly all actives have a fitted effect of over 35% in size; further: potency means the concentration at half of the fitted maximal effect
In short: as §1

[13] = Quantitative High-Throughput drug screen in 47 multiple myeloma cell lines against the NCATS MIPE library collection: L363_DSMZ cell viability assay (AID 1918984); further: nearly all actives have a fitted effect of over 40% in size
In short: as §1

[14] = Quantitative High-Throughput drug screen in 47 multiple myeloma cell lines against the NCATS MIPE library collection: UTMC2_PLB cell viability assay (AID 1919868); further: nearly all actives have a fitted effect of over 55% in size; further: potency means the concentration at half of the fitted maximal effect
In short: as §1

[15] = Quantitative High-Throughput drug screen in 47 multiple myeloma cell lines against the NCATS MIPE library collection: PE2_PLB cell viability assay (AID 1919869); further: nearly all actives have a fitted effect of over 35% in size; further: potency means the concentration at half of the fitted maximal effect
In short: as §1

[16] = Quantitative High-Throughput drug screen in 47 multiple myeloma cell lines against the NCATS MIPE library collection: PCM6_Riken cell viability assay (AID 1919870); further: nearly all actives have a fitted effect of over 30% in size; further: potency means the concentration at half of the fitted maximal effect
In short: as §1

[17] = target: Cytochrome P450 3A4 (Homo sapiens) (UniProt P08684); test: qHTS for inhibitors of CYP3A4 against the NCATS DSHEA and TCM libraries (AID 1919971);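 further: on the % scale 0 is the no-effect control and ±100 the full control effect; inhibition lowers luminescence from luciferin made by CYP3A4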
Sequence of Cytochrome P450 3A4 (Homo sapiens) (P08684 whole entry, looked up, canonical isoform): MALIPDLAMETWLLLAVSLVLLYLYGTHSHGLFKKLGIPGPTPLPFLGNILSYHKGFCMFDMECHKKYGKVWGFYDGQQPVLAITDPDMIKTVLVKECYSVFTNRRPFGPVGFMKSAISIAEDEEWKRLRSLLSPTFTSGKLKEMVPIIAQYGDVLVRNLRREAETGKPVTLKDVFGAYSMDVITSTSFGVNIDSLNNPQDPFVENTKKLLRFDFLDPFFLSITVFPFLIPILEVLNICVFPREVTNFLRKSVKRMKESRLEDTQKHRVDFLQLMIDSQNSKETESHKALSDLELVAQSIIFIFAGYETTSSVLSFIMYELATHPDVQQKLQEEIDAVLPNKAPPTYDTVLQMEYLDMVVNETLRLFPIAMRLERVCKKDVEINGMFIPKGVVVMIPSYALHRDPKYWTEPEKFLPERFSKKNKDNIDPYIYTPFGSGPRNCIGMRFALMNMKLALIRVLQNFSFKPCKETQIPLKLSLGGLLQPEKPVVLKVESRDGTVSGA
In short: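 Read-out is luminescence after P450-Glo detection (30 min, RT). Before that: 15 min compound–enzyme preincubation, then 30-45 min reaction with 1x NADPH regeneration solution, substrate concentration isoform-specific.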

[18] = target: Cytochrome P450 2D6 (Homo sapiens) (UniProt P10635); test: qHTS for inhibitors of CYP2D6 against the NCATS DSHEA and TCM libraries (AID 1919972); further: on the % scale 0 is the no-effect control and ±100 the full control effect
Sequence of Cytochrome P450 2D6 (Homo sapiens) (P10635 whole entry, looked up): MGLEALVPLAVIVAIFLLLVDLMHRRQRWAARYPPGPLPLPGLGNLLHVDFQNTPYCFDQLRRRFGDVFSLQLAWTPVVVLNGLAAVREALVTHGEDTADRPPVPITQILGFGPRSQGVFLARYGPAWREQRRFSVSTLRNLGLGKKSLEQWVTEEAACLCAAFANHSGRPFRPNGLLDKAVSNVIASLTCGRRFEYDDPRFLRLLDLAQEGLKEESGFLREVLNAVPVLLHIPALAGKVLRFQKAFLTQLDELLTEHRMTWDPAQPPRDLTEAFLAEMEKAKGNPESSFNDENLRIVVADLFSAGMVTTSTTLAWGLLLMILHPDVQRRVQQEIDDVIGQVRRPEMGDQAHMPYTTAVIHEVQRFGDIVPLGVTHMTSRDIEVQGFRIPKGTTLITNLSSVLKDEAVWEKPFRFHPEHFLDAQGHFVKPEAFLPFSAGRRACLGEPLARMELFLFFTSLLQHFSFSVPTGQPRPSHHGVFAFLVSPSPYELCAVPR
In short: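 Luminescent P450-Glo read-out of CYP2D6 turnover of a luciferin substrate after NADPH-driven reaction of 30-45 min at room temperature. Compounds were first preincubated 15 min with enzyme at titrated concentrations; quinidine was the intraplate control.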

[19] = Quantitative High-Throughput drug screen in 47 multiple myeloma cell lines against the NCATS MIPE library collection: OCIMY5_PLB cell viability assay (AID 1918988); further: nearly all actives have a fitted effect of over 65% in size; further: potency means the concentration at half of the fitted maximal effect
In short: as §1

[20] = Quantitative High-Throughput drug screen in 47 multiple myeloma cell lines against the NCATS MIPE library collection: OCIMY7_PLB cell viability assay (AID 1918987); further: nearly all actives have a fitted effect of over 65% in size; further: potency means the concentration at half of the fitted maximal effect
In short: as §1

Nc1nc2c(ncn2COC(CO)CO)c(=O)[nH]1
active: Potency [1] 20.9 µM | Potency [2] 23.5 µM | Potency [3] 16.6 µM | Potency [4] 20.9 µM | Potency [5] 23.5 µM | Potency [6] 20.9 µM | Potency [7] 23.5 µM | Potency [8] 18.7 µM | Potency [9] 26.4 µM | Potency [10] 23.5 µM | Potency [11] 18.7 µM | Potency [12] 29.6 µM

CC(C)Cc1ccc(C(C)C(=O)O)cc1 (configuration not stated)
inactive: Potency [1] | Potency [13] | Potency [2] | Potency [3] | Potency [7] | Potency [14] | Potency [15] | Potency [9] | Potency [10] | Potency [11]
active: Potency [6] 6.45 µM

Cn1c(=O)c2c(ncn2C)n(C)c1=O
inactive: Potency [1] | Potency [13] | Potency [2] | Potency [5] | Potency [6] | Potency [7] | Potency [14] | Potency [16] | Potency [9] | Potency [10] | Potency [11] | Potency [12] | outcome [17] | outcome [18]

COC(=O)Nc1nc2ccc(C(=O)c3cccs3)cc2[nH]1
active: Potency [1] 0.0059 µM | Potency [2] 0.0026 µM | Potency [3] 0.0132 µM | Potency [4] 0.0017 µM | Potency [14] 0.0209 µM | Potency [9] 0.526 µM | Potency [10] 0.0118 µM
inactive: Potency [12]

Cn1c(=O)c2[nH]cnc2n(C)c1=O
active: Potency [5] 20.9 µM | Potency [6] 26.4 µM
inactive: Potency [1] | Potency [2] | Potency [3] | viability [4] 104% | Potency [9] | Potency [10] | Potency [11] | Potency [12]

CC(=O)OCC(CCn1cnc2cnc(N)nc21)COC(C)=O
active: Potency [3] 0.0012 µM
inactive: Potency [1] | Potency [2] | Potency [6] | Potency [7] | Potency [14] | Potency [15] | Potency [9] | Potency [10] | Potency [11] | Potency [12]

CC(C)NCC(O)COc1ccc(CCOCC2CC2)cc1 (configuration not stated)
active: Potency [2] 5.9 µM
inactive: Potency [1] | Potency [19] | Potency [3] | Potency [7] | Potency [14] | Potency [9] | Potency [10] | Potency [12]

Cc1cc(C(C)(C)C)cc(C)c1CC1=NCCN1
inactive: Potency [1] | Potency [2] | Potency [3] | viability [4] 116% | Potency [5] | Potency [7] | Potency [14] | Potency [9] | Potency [10] | Potency [11]

O=C(Nc1ccc([N+](=O)[O-])cc1Cl)c1cc(Cl)ccc1O
active: Potency [1] 2.09 µM | Potency [2] 1.66 µM | Potency [3] 0.833 µM | Potency [4] 1.48 µM | Potency [6] 1.32 µM | Potency [7] 0.935 µM | Potency [14] 1.05 µM | Potency [15] 0.526 µM | Potency [9] 1.05 µM | Potency [10] 1.32 µM | Potency [11] 0.526 µM

COc1ccccc1N1CCN(CC(O)COc2cccc3ccccc23)CC1 (configuration not stated)
active: Potency [1] 13.2 µM | Potency [3] 14.8 µM | Potency [9] 26.4 µM | Potency [12] 13.2 µM
inactive: Potency [2] | viability [4] 119% | Potency [5] | Potency [7]

CC[N+](CC)(CC)CCOc1cccc(OCC[N+](CC)(CC)CC)c1OCC[N+](CC)(CC)CC
inactive: Potency [1] | Potency [2] | Potency [20] | Potency [3] | viability [4] 112% | Potency [5] | Potency [6] | Potency [7] | Potency [14] | Potency [16] | Potency [9]
active: Potency [10] 0.118 µM

CCc1cccc2c3c([nH]c12)C(CC)(CC(=O)O)OCC3 (configuration not stated)
inactive: Potency [1] | Potency [13] | Potency [2] | Potency [3] | Potency [5] | Potency [6] | Potency [7] | Potency [14] | Potency [9] | Potency [10] | Potency [11] | Potency [12]

Cn1cnc2c1c(=O)[nH]c(=O)n2C
active: Potency [1] 18.7 µM | Potency [2] 16.6 µM | Potency [19] 14.8 µM | Potency [3] 10.5 µM | Potency [4] 20.9 µM | Potency [5] 23.5 µM | Potency [6] 16.6 µM | Potency [7] 14.8 µM | Potency [14] 14.8 µM | Potency [15] 9.35 µM | Potency [9] 20.9 µM | Potency [10] 20.9 µM | Potency [11] 9.35 µM | Potency [12] 14.8 µM

COc1ccc(C2CNC(=O)C2)cc1OC1CCCC1 (configuration not stated)
inactive: Potency [1] | Potency [13] | Potency [3] | Potency [5] | Potency [9] | Potency [10] | Potency [11] | Potency [12]
active: Potency [6] 20.9 µM

Cc1cn([C@H]2C=C[C@@H](CO)O2)c(=O)[nH]c1=O
active: Potency [6] 3.82 µM
inactive: Potency [1] | Potency [13] | Potency [2] | Potency [3] | viability [4] 87.6% | Potency [5] | Potency [7] | Potency [9] | Potency [10]

CN(C)CCOC(c1ccccc1)c1ccccc1
inactive: Potency [1] | Potency [2] | viability [4] 119% | Potency [9] | Potency [10]
active: Potency [20] 18.7 µM | Potency [7] 7.43 µM | Potency [8] 6.62 µM | Potency [14] 10.5 µM | Potency [16] 8.33 µM | Potency [12] 5.9 µM

O=C(c1ccc(F)cc1)C1CCN(CCn2c(=O)[nH]c3ccccc3c2=O)CC1
inactive: Potency [1] | Potency [13] | Potency [2] | Potency [20] | Potency [3] | Potency [6] | Potency [14] | Potency [10]
active: Potency [5] 4.69 µM | Potency [9] 5.26 µM
